Shown are actives, neighbours in structure and some others; about 19% of the full set was active somewhere.
HT1080 IDH1KD tx: qHTS for induction of synthetic lethality in tumor cells producing 2HG: qHTS for the HT-1080-IDH1KD cell line; HT-1080 IDH1 knockdown viability, ATP luminescence, 48 h; Potency, µM (series often up to 46.1 µM), usual class: cytotoxic; 360,000 compounds, 2% hits; AID 686971, 2013
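IDH1KD HT-1080 cells, 750/well, RPMI + 5% FBS; compound pinned after 2 h settling; 48 h, 37 °C; CellTiter-Glo luminescence; % activity normalised to DMSO and no-cell wells; curves fitted, classed by r2 and efficacy.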
KB-3-1 tox: qHTS assay for MDR1-selective chemotherapeutics: Primary screen using the parental adenocarcinoma cell KB-3-1 | KB-3-1 viability, CellTiter-Glo ATP luminescence, 72 h | Potency, µM (series often up to 46.1 µM), usual class: cytotoxic | 400,000 compounds, 1.4% hits | AID 1347075, 2019; note: nearly all actives have a fitted effect of over 60% in size
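Using CellTiter-Glo luminescence, growth of non-resistant KB-3-1 adenocarcinoma cells is assessed 72 h after pin-tool compound addition at 37 °C. Normalized responses across the concentration series yield fitted curves.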
DT40 TDP1 no CPT: qHTS for Inhibitors of human tyrosyl-DNA phosphodiesterase 1 (TDP1): qHTS in cells in absence of CPT; DT40 Tdp1-/- hTDP1 cells, no CPT, ATP luminescence, 48 h; Potency, µM (series often up to 46.2 µM), most hits filed as inhibitors; 420,000 compounds, 15% hits; AID 686978, 2013; note: nearly all actives have a fitted effect of over 55% in size
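Camptothecin absent (DMSO only). Human TDP1-complemented DT40 knockout cells, 400 cells/well, 37 °C for minimum 48 hr; ATP measured via CellTiter-Glo, 30 min dark incubation, luminescence.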
DT40 TDP1 CPT: qHTS for Inhibitors of human tyrosyl-DNA phosphodiesterase 1 (TDP1): qHTS in cells in presence of CPT. chicken DT40 Tdp1-/-;hTDP1 cells + 20 nM CPT, ATP luminescence, 48 h. Potency, µM (highest dose often 46.2 µM), hits mostly inhibitors. 420,000 compounds, 12% hits. AID 686979, 2013; note: nearly all actives have a fitted effect of over 55% in size
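Chicken DT40 Tdp1-/- cells stably complemented with human TDP1 were seeded at 400 cells/well in medium containing 20 nM camptothecin, exposed to pin-transferred compounds, and grown at 37 °C for at least 48 hr. Viability was read as ATP luminescence.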
HT1080NT lethal: qHTS for induction of synthetic lethality in tumor cells producing 2HG: qHTS for the HT-1080-NT fibrosarcoma cell line. AID 686970, 2013. Potency, µM (highest dose often 46.1 µM), most hits filed as cytotoxic. HT-1080-NT fibrosarcoma viability, CellTiter-Glo ATP luminescence, 48 h. 360,000 compounds, 1.6% hits;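 note: NT is the 2HG producing partner of a matched IDH1 knockdown line; nearly all actives have a fitted effect of over 55% in size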
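Toxicity toward the 2HG-producing NT line was scored as %Activity, normalised to DMSO and no-cell wells, from CellTiter-Glo luminescence after 48 hours' treatment.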
KB-V1 cytotox: qHTS assay for MDR1-selective chemotherapeutics: Primary screen using the drug-selected MDR subline cells KB-V1; KB-V1 MDR cells viability, CellTiter-Glo, 72 h; Potency, µM (titrated, usually from 46.1 µM), actives largely listed as cytotoxic; 400,000 compounds, 3.4% hits; AID 1347076, 2019; note: nearly all actives have a fitted effect of over 60% in size
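KB-V1 MDR subline cells in DMEM (phenol-red free, 10% FBS) exposed to compounds in qHTS concentration series for 72 h at 37 degrees C. Viability read by CellTiter-Glo luminescence; concentration-effect curves fitted after normalization and correction.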
Each line names hits and unclear results; the compound was inactive in the other large screens. Calls come from the whole dose curve; as a rule, active = well fitted curve in the direction sought with a large enough effect; inconclusive = small, poorly fitted or top-dose-only effect, or another doubt; inactive = no such curve, though single readings can be large; an effect the other way counts as inactive or inconclusive.

CCOc1ccc(S(=O)(=O)NN=C(C)c2cccnc2)cc1	none
CCn1c(=O)c2c(n3cnnc13)-c1ccccc1CC21CCCCC1	KB-3-1 tox inconclusive, DT40 TDP1 no CPT inconclusive, DT40 TDP1 CPT 13µM
CC1=C(C(=O)Nc2cccc(C(F)(F)F)c2)C2(CCN(C(C)C)CC2)OC1=O	none (no result: HT1080 IDH1KD tx, HT1080NT lethal)
CN1CCN(c2ncnc3c2ncn3[C@H]2CN(Cc3cccnc3)C[C@@H](CO)O2)CC1	none
O=C(Nc1ccccc1N1CCOCC1)c1cc(=O)[nH]c2ccccc12	DT40 TDP1 no CPT 16.4µM, DT40 TDP1 CPT inconclusive
CN(C)S(=O)(=O)c1cccc(NC(=S)N/N=C/c2cc(Br)ccc2O)c1	HT1080 IDH1KD tx inconclusive, KB-3-1 tox inconclusive, DT40 TDP1 no CPT 3.66µM, DT40 TDP1 CPT 2.59µM, HT1080NT lethal inconclusive, KB-V1 cytotox inconclusive
CCn1c(CCC(=O)Nc2nc3c(s2)CCCC3)nc2cc(S(=O)(=O)N(C)C)ccc21	KB-V1 cytotox 23.1µM
Cc1nnc2c3ccccc3c(-c3cccc4ccccc34)nn12	DT40 TDP1 no CPT inconclusive, KB-V1 cytotox 12µM
COCCCn1c(SCC(=O)Nc2ccc(C(C)=O)cc2)nc2ccccc2c1=O	DT40 TDP1 no CPT 20.6µM, DT40 TDP1 CPT inconclusive, KB-V1 cytotox inconclusive
COc1ccc(C(C)(NC(C)=O)c2nc(-c3cnc4ccccc4c3)cs2)cc1 (configuration not stated)	DT40 TDP1 no CPT inconclusive, DT40 TDP1 CPT inconclusive
COc1ccc(OCCn2c(C)nc3ccccc32)cc1	KB-3-1 tox inconclusive, DT40 TDP1 no CPT inconclusive, DT40 TDP1 CPT inconclusive, KB-V1 cytotox inconclusive
Cc1ccccc1OCCn1c(=N)n(C(C)C)c2ccccc21	DT40 TDP1 no CPT 6.51µM, DT40 TDP1 CPT 8.2µM (no result: HT1080 IDH1KD tx, KB-3-1 tox, HT1080NT lethal, KB-V1 cytotox)
Cc1ccccc1-n1ncc2c(SCC(=O)NC3CCCC3)ncnc21	DT40 TDP1 no CPT 7.3µM, DT40 TDP1 CPT 21µM, KB-V1 cytotox inconclusive
CC(Nc1nc(-c2ccc(Cl)cc2)cs1)c1nc2cc(Cl)c(N3CCCCC3)cc2n1CCOCCO (configuration not stated)	HT1080 IDH1KD tx inconclusive, DT40 TDP1 no CPT 15µM, DT40 TDP1 CPT 16µM, HT1080NT lethal inconclusive, KB-V1 cytotox inconclusive
CC(=O)N(\C=C/C=C/C=C1\Sc2ccccc2C1=O)c1ccccc1	HT1080 IDH1KD tx inconclusive, DT40 TDP1 no CPT 13µM, DT40 TDP1 CPT 29.1µM, HT1080NT lethal inconclusive, KB-V1 cytotox inconclusive
COc1cccc(NC(=O)Cn2c(=O)n(CCc3ccccc3)c(=O)c3c4c(sc32)CN(C(C)=O)CC4)c1	DT40 TDP1 no CPT inconclusive, DT40 TDP1 CPT inconclusive (no result: HT1080 IDH1KD tx, HT1080NT lethal)
C=CC(C)(C)c1[nH]c2ccccc2c1C1=C(O)C(=O)C(c2c[nH]c3c(CC=C(C)C)cccc23)=C(O)C1=O	DT40 TDP1 no CPT 13.3µM, DT40 TDP1 CPT 13.3µM (no result: HT1080 IDH1KD tx, KB-3-1 tox, HT1080NT lethal, KB-V1 cytotox)
Cc1cccc(NC(=O)CSc2nnc(CNC(=O)c3ccco3)n2C)c1	KB-3-1 tox inconclusive
Cc1ccc(S(=O)(=O)N(C)C[C@H]2Oc3ncc(-c4ccccc4)cc3C(=O)N([C@@H](C)CO)C[C@@H]2C)cc1	DT40 TDP1 no CPT 13µM, DT40 TDP1 CPT inconclusive, KB-V1 cytotox inconclusive
CC(=O)Nc1c(C)nn(-c2ccccc2)c1N1CCC(C(=O)NCc2ccc(Cl)cc2)CC1	none (no result: HT1080 IDH1KD tx, KB-3-1 tox, HT1080NT lethal, KB-V1 cytotox)
CC(=O)c1ccc(NC(=O)c2sc3nc(N4CCOCC4)c4c(c3c2N)CCCC4)cc1	DT40 TDP1 no CPT 20.6µM, DT40 TDP1 CPT inconclusive
Cc1cccnc1C(NC(=O)C1CCN(CCOc2ccc(F)cc2)CC1)c1ccc(F)cc1 (configuration not stated)	HT1080 IDH1KD tx inconclusive, DT40 TDP1 no CPT inconclusive, DT40 TDP1 CPT inconclusive, HT1080NT lethal inconclusive, KB-V1 cytotox inconclusive
CCC(CO)Nc1ccc(-c2n[nH]c(=O)c3ccccc23)cc1[N+](=O)[O-] (configuration not stated)	KB-3-1 tox inconclusive, DT40 TDP1 CPT inconclusive
Cc1ccc(-c2nnc(SCC(=O)N3CCCC3)o2)cc1C	none
Cc1ccc(-c2nc(CCNC(=O)c3ccc(C)c(C)c3)cs2)cc1	DT40 TDP1 no CPT 16µM, DT40 TDP1 CPT inconclusive (no result: HT1080 IDH1KD tx, KB-3-1 tox, HT1080NT lethal, KB-V1 cytotox)
COc1ccc(C2Nc3ccccc3C(=O)N2c2ccc(F)cc2)cc1CSc1ccccn1 (configuration not stated)	DT40 TDP1 CPT inconclusive
O=[N+]([O-])c1ccc(COc2ncnc3ccccc23)cc1	none
CC1Cc2cc(S(=O)(=O)N3CCC(C(=O)N(C)Cc4ccco4)CC3)ccc2N1C(=O)C1CCC1 (configuration not stated)	KB-3-1 tox inconclusive, DT40 TDP1 no CPT inconclusive, DT40 TDP1 CPT inconclusive
CCOc1ccc(CN2CCN(Cc3ccc4c(c3)c3ccccc3n4CC)CC2)cc1	DT40 TDP1 no CPT 14.6µM, DT40 TDP1 CPT inconclusive (no result: HT1080 IDH1KD tx, KB-3-1 tox, HT1080NT lethal, KB-V1 cytotox)
COc1ccc(CCC(=O)N2CCN(S(=O)(=O)c3ccc(OC)c([N+](=O)[O-])c3)CC2)cc1	DT40 TDP1 no CPT inconclusive, DT40 TDP1 CPT inconclusive
COCCNC(=O)C1(C)Cc2c(-c3cccc(C(F)(F)F)c3)ccnc2O1 (configuration not stated)	HT1080 IDH1KD tx 21µM, KB-3-1 tox inconclusive, DT40 TDP1 no CPT 9.2µM, DT40 TDP1 CPT 9.2µM, HT1080NT lethal inconclusive
Cc1cc2cc(CCNC(=O)c3ccc(S(=O)(=O)N4CCCC4)cc3)c(=O)[nH]c2cc1C	DT40 TDP1 no CPT 20.6µM, DT40 TDP1 CPT 18.4µM (no result: KB-3-1 tox, KB-V1 cytotox)
CCC1CN(C(=O)N2CCC(C(=O)NCc3ccccc3OC)CC2)c2cc(C)ccc2O1 (configuration not stated)	DT40 TDP1 no CPT inconclusive, DT40 TDP1 CPT 16.4µM
O=C(NCCc1ccccc1Cl)c1ccc2c(c1)nc1n2CCOC1	none (no result: HT1080 IDH1KD tx, HT1080NT lethal)
COc1ccc(/C=N/Nc2ncnc3c2[nH]c2ccc(C)cc23)c(OC)c1OC	DT40 TDP1 no CPT 15µM, DT40 TDP1 CPT inconclusive
O=C(Nc1cc(F)ccc1F)c1ccc2c(c1)nnn2C1CCCC1	DT40 TDP1 no CPT inconclusive (no result: HT1080 IDH1KD tx, HT1080NT lethal)
Cc1cccc(-n2ncc(C(=O)N3CCN(Cc4ccccc4)CC3)c2C2CCN(C(=O)OC(C)(C)C)CC2)c1	DT40 TDP1 no CPT 16µM, DT40 TDP1 CPT 16µM (no result: HT1080 IDH1KD tx, HT1080NT lethal)
COc1ccc(-c2csc(C(C)(O)c3ccc(F)c(F)c3)n2)cc1OC (configuration not stated)	DT40 TDP1 no CPT inconclusive, DT40 TDP1 CPT 18.4µM
Cc1c(C(=O)NCCC#N)sc(=O)n1Cc1ccc(F)cc1	none
CCCCC(O)(c1ccc(F)cc1)C(CN1CCOCC1)c1ccc(Cl)cc1 (configuration not stated)	HT1080 IDH1KD tx inconclusive, KB-3-1 tox inconclusive, DT40 TDP1 no CPT inconclusive, DT40 TDP1 CPT inconclusive, HT1080NT lethal inconclusive, KB-V1 cytotox 8.2µM
